# Screens (PubChem BioAssay)
# Hits are enriched below; roughly 4.7% of the tested compounds scored in any of these assays.
# D1 antag: antagonists of human D1 dopamine receptor. P21728. HEK293 TREx D1 cells, calcium flux, dopamine EC80; active compounds read low. activity change, negative = inhibition, % at 10 µM. 360,000 compounds, 3.2% hits; in the data active = activity change below about -30%; also: % is scaled to controls: 0 for no effect and ±100 for the full control effect
# Target sequence (P21728 whole entry, looked up): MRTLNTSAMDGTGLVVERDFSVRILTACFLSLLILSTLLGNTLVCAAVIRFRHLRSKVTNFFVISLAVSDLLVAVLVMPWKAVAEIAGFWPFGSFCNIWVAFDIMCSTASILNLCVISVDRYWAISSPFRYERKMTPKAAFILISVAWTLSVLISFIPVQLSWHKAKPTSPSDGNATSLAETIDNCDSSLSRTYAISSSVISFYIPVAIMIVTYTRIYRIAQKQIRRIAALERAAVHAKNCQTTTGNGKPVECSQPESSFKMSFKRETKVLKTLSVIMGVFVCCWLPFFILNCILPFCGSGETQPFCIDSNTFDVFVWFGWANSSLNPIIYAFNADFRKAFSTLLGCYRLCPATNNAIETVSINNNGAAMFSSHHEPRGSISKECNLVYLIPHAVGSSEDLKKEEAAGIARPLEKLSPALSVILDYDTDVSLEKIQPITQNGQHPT
#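 Kinetic fluorescence of a calcium dye serves as the read-out. D1-expressing Hek293 Trex cells, induced overnight at 30 C, are exposed to compound for 180 s before an EC80 dopamine addition, then read 180 s further.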
# TRHR ag: agonists of human TRH receptor. activation, % at 2 µM. 360,000 compounds, 0.18% hits. TRHR cells, calcium flux fluo-8, FDSS agonist mode. P34981; also: 0% is about no effect
#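 In this calcium-flux screen, cells bearing human TRHR are dye-loaded with fluo-8, baselined for 10 cycles, then exposed to library compounds; positive kinetic calcium responses during the agonist phase mark hits, with TRH as control.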
# D1 ag: agonists of human D1 dopamine receptor. activation, % at 2 µM. P21728. 360,000 compounds, 1% hits. HEK293 T-REx D1 cells, calcium flux, agonist mode; also: 0% is about no effect
#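 Tetracycline-induced HEK293 TREx D1 cells, force-coupled to calcium signalling, were dye-loaded with a no-wash calcium kit. Compound was pin-added after a 10 s baseline. Fluorescence was read kinetically at 1 cycle/s for 180 s, with calcium rises flagged as agonism.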
# TRHR enhancer: allosteric enhancers of human TRH receptor | P34981 | TRHR cells, fluo-8 calcium fluorescence, EC20 TRH enhancement | enhancement, % at 2 µM | 360,000 compounds, 0.66% hits; in the data active = enhancement above about 30%; also: 0% is about no effect
#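 Enhancer read-out: after compound pinning and an initial kinetic agonist-mode read, an EC20 of TRH (10 nM final) was injected and fluo-8 calcium signal (Ex 480/Em 530) followed at 1 s/cycle for 100 cycles in TRHR-expressing cells.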
# D1 potentiator: potentiators of human D1 dopamine receptor. P21728. HEK293 TREx D1 cells, calcium flux, dopamine EC20 potentiation. potentiation, % at 10 µM. 360,000 compounds, 0.036% hits. AID 504651; in the data active = potentiation above about 30%; also: 0% is about no effect
# Starred values were filed as active, the others as inactive; . = no result shown. Rule as the data show it, unless noted: active = activation above about 30%; inactive = the rest.
SMILES,D1 antag,TRHR ag,D1 ag,TRHR enhancer,D1 potentiator
CCOC(=O)c1ccc(NC(=O)Cn2c(-c3nonc3N)nc3ccccc32)cc1,-15.6,0.6,5.3,18.2,0.9
C=CCN(CC(=O)NCc1ccc(F)cc1)C(=O)c1csnn1,-35.3*,0.3,3.8,-0.1,8.6
CCOc1ccc(CNC(=O)C2CCN(S(=O)(=O)c3cn(C)cn3)CC2)cc1,-0.5,-1.6,-1.0,2.8,1.1
COc1ccc2nc(SCC(=O)Nc3ccc(S(=O)(=O)N4CCCC4)cc3)c(C#N)cc2c1,8.4,2.0,2.2,-1.0,1.5
Cc1ccc(C)c(NC(=O)CSc2nnc(CNC(=O)c3cccs3)o2)c1,-3.2,0.1,-2.0,-2.4,3.9
Cc1oc(C(C)(C)C)cc1C(=O)Nc1ccc2c(c1)OCO2,-32.3*,0.2,1.5,6.2,-8.8
O=[N+]([O-])c1ccc(C2=NN(c3ccccc3)C(c3ccco3)C2)cc1 (configuration not stated),-66.9*,59.1*,295.7*,1.7,-9.6
CCc1ccc(-n2c(=O)c3cccnc3n2CC(=O)NCc2ccccc2)cc1,13.2,1.4,11.3,-2.6,-3.5
O=S(=O)(c1ccc(C2CCCCC2)cc1)N1CCCC1,-19.1,-0.1,6.1,6.6,-0.3
CS(=O)(=O)N1CCC(C(=O)Nc2cc(Cl)ccc2Cl)CC1,2.3,-0.8,1.4,3.9,0.6
CCOCCc1nnc(NC(=O)C(=O)c2cc(C)n(-c3ccc(C)cc3C)c2C)s1,5.0,-1.0,-2.1,1.0,4.5
Cc1cc(C)cc(OCC(=O)N2N=C(C(F)(F)F)CC2(O)C(C)(C)C)c1 (configuration not stated),-11.9,-0.4,34.2*,6.3,-5.6
O=C(CCNC(=O)c1ccccc1)Oc1ccc([N+](=O)[O-])cc1,-46.0*,0.5,6.4,-4.0,-6.1
CC1=C(C(=O)N2CCc3ccccc32)C2(CCC(C)CC2)OC1=O (configuration not stated),-77.7*,-0.6,1.7,-3.9,-7.5
Cc1ccc(-c2nnn(CC(=O)N(CCN3CCOCC3)C(C(=O)NC(C)(C)C)c3ccc(C)o3)n2)cc1 (configuration not stated),2.4,-0.1,1.3,36.6*,-1.4
O=C(O)C1C2CCC(O2)C1C(=O)NCc1ccc(Cl)cc1 (configuration not stated),-37.4*,-0.3,0.5,-0.1,-10.2
Clc1ccc(N/N=C/c2ccncc2)cc1Cl,-34.2*,2.4,3.7,-1.3,-10.2
CCCC(=O)c1ccc(O)cc1O,-20.4,-0.6,1.9,17.7,-0.8
CCOc1ccc(CC(=O)NCCc2sc3nc(-c4ccc(OC)cc4)nn3c2C)cc1,.,0.2,-0.3,-3.1,-0.9
O=C(NC1CC(=O)N(c2cccc(F)c2)C1)c1ccc(S(=O)(=O)N2CCOCC2)cc1 (configuration not stated),.,0.1,-2.7,-4.2,-0.8
Cc1ccc(C2C(C(=O)O)c3ccccc3C(=O)N2C)c(C)c1 (configuration not stated),-39.8*,0.4,1.7,-1.9,2.3
Cc1ccc(-n2nc(CO)c(C(=O)NCCCCc3ccccc3)n2)cc1C,-5.8,9.1,27.5,1.6,-1.9
CCc1cccc(NC(=O)Cn2nc(-c3ccc(OC)cc3)ccc2=O)c1,-2.4,-0.1,2.7,-4.0,-0.5
O=C(NCc1ccccc1C(F)(F)F)C1CC(c2cccc(F)c2)=NO1 (configuration not stated),-90.5*,0.5,1.2,-0.8,-9.2
Fc1ccc(-c2cn3cc(Cc4ccc(Cl)cc4)sc3n2)cc1,-2.5,2.1,10.5,-6.5,-1.1
SMILES,D1 antag,TRHR ag,D1 ag,TRHR enhancer,D1 potentiator
CC(C)CC(C(=O)NC(=O)NCc1ccccc1)N1C(=O)c2ccccc2C1=O (configuration not stated),-78.8*,0.1,1.5,-0.6,-9.4
CCC(=O)N1CCN(c2ccc(NC(=O)COc3ccccc3Cl)cc2)CC1,-4.3,1.0,9.0,-0.2,-2.6
CC1(C)CC(=O)C2=C(C1)OC(N)=C(C#N)C2c1cc2c(cc1[N+](=O)[O-])OCO2 (configuration not stated),-33.3*,1.2,0.8,-0.5,-1.6
Cc1nn(C)cc1C=NCCOCc1ccccc1,-31.6*,0.4,1.4,-4.1,-6.2
COc1cc(OC)c(C(=O)NCc2nc(-c3ccccc3)no2)cc1OC,-16.9,-0.9,4.7,-3.7,-2.0
C#CC(CC)(CC)NC(=S)Nc1ccc(S(N)(=O)=O)cc1,-42.7*,0.1,2.2,3.5,-0.6
CCNC(=O)C1CC(=O)N(c2ccc(OCC)cc2)C1 (configuration not stated),22.1,-0.3,1.1,-2.0,-5.5
Cc1nc(Nc2ccccc2)sc1C(=O)Nc1ccccc1,2.1,-0.1,1.6,9.3,-2.6
COc1ccc(/C=N/NC(=O)c2nc(-c3ccccc3)n(-c3ccccc3)n2)cc1,6.6,-1.3,0.6,0.1,4.5
O=C(COc1ccc2ccccc2c1Br)N1CCCCC1,-31.7*,0.5,1.6,3.5,-10.1
O=C(Nc1cccc(C(F)(F)F)c1)C1CCN(c2nnc(-n3cccc3)s2)CC1,-22.6,-1.0,2.8,-1.4,-8.7
Oc1sc(C=Nc2ccccc2)c2ccccc12,-16.2,39.4*,171.6*,3.6,-2.0
O=C(c1ccncc1)c1ccc(NC(=O)c2cccs2)cc1,-34.5*,-0.2,12.3,0.9,-16.4
O=C(/C=C/c1cccc(O)c1)c1cccnc1,10.3,1.0,0.6,5.4,0.1
CCOC(=O)c1nn(-c2ccccc2)c(=O)c(C#N)c1C,7.3,-0.2,-0.7,-0.4,-2.6
COC(/C=C/Nc1ccc(OC)cc1)=C(C#N)C#N,-10.2,1.3,1.0,-2.0,-2.8
Cc1ccc(OCc2cc(C(=O)N3CCN(C4CCCCC4)CC3)no2)cc1C,-1.9,0.0,7.5,7.9,-3.9
COc1cccc(/C=N/N2C(=O)CSC2=S)c1O,-13.2,0.5,2.0,1.8,-13.8
CCc1ccc(N/C(SCc2ccccc2C)=C(/C#N)C(=O)NCc2ccco2)cc1,-30.3*,2.9,30.0*,-2.7,-4.2
CCCC(C(=O)Nc1ccc(S(=O)(=O)N2CCOCC2)cc1)c1ccccc1 (configuration not stated),-6.6,4.4,37.1*,8.1,-1.4
c1ccc(COc2ccc(OCCN3CCCC3)cc2)cc1,0.7,1.7,48.3*,-2.0,-7.0
